According to PMC7862700, “An all-to-all approach to the identification of sequence-specific readers for epigenetic DNA modifications on cytosine”:

Legend:
Assay in all cases: DAPPL (digital affinity profiling via proximity ligation, sequencing); 10 mM Tris-HCl pH 7.5, 50 mM NaCl, 1 mM DTT, 4% glycerol, room temperature, 30 min; GST-TFs on glutathione beads, 16-mer random dsDNA library, 0.1% formaldehyde crosslink after washing; high values mean tight binding
FLI1 = biological target: T1, FLI1 (Homo sapiens, UniProt Q01543 1-452); conditions: protein: recombinant; tags: N-terminal GST; dsDNA, one strand shown
T1 sequence: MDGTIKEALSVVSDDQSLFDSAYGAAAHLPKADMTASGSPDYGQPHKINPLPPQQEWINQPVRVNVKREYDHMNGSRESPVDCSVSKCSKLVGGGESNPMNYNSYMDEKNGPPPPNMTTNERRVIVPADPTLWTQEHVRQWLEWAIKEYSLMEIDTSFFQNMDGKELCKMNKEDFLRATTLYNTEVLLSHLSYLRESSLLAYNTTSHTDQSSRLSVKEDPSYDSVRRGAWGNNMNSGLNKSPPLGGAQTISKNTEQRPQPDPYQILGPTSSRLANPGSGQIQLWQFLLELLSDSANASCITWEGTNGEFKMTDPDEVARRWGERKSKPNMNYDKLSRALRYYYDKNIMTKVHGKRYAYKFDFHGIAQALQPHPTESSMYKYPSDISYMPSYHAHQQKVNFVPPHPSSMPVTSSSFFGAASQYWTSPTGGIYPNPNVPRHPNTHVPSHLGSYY
Method in brief: (§1)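 Each value of binding signal is a hexamer's read frequency for a factor divided by the same hexamer's frequency in the tag-only sample. Barcoded, bead-captured GST fusions of human transcription factors made in yeast were pooled with that sample and incubated with 200 nmole of a random double-stranded 16-mer DNA library in Tris/NaCl/DTT/glycerol buffer at room temperature for 30 min. Washing, 0.1% formaldehyde crosslinking, proximity ligation, PCR and Illumina NextSeq500 sequencing followed.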

ELK1 = biological target: T2, ELK1 (Homo sapiens, UniProt P19419 1-428); conditions: protein: recombinant; tags: N-terminal GST; dsDNA, one strand shown
T2 sequence: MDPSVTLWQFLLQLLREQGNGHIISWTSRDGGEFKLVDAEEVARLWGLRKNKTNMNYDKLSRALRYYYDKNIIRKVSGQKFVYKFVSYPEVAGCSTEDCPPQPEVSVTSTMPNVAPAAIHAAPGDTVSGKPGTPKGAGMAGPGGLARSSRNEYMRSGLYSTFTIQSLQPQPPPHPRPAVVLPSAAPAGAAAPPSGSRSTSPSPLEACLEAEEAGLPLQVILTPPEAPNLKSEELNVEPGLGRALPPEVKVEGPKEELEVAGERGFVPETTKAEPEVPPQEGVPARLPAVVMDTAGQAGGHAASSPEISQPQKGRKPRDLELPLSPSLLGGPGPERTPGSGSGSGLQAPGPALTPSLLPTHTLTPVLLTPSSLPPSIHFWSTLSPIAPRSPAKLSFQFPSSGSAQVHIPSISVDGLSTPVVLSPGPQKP
Method in brief: as §1

GABPA = biological target: T3, GABPA (Homo sapiens, UniProt Q06546 1-454); conditions: protein: recombinant; tags: N-terminal GST; dsDNA, one strand shown
T3 sequence: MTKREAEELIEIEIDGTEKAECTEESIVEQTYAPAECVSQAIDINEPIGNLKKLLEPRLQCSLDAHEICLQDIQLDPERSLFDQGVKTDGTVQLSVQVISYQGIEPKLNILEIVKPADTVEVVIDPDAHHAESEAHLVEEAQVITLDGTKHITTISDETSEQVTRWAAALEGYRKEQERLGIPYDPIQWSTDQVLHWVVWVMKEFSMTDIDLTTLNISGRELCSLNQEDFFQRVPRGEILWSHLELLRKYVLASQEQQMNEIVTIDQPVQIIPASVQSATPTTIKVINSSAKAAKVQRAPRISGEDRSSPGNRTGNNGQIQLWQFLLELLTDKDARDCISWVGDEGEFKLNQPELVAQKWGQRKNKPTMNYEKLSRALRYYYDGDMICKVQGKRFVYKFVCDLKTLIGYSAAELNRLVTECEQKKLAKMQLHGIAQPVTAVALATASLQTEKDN
Method in brief: as §1

ERG = biological target: T4, ERG (Homo sapiens, UniProt P11308 1-479); conditions: protein: recombinant; tags: N-terminal GST; dsDNA, one strand shown
T4 sequence: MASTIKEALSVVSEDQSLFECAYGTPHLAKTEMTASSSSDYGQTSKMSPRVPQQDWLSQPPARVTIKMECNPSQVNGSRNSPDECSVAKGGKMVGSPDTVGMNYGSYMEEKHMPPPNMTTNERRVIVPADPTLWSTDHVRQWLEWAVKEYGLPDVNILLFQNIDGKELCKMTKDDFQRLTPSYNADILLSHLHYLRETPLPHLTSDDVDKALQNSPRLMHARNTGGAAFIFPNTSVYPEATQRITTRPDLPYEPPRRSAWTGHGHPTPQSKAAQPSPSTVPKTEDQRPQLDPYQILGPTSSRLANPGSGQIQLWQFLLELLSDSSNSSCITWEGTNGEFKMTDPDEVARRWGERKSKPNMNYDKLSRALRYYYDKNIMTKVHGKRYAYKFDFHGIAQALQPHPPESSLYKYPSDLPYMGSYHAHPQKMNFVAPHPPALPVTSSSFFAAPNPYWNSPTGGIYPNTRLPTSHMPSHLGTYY
Method in brief: as §1

ELF1 = ELF1 (Homo sapiens, UniProt P32519 1-619); conditions: protein: recombinant; tags: N-terminal GST; dsDNA, one strand shown
Chain of ELF1 (P32519 whole entry): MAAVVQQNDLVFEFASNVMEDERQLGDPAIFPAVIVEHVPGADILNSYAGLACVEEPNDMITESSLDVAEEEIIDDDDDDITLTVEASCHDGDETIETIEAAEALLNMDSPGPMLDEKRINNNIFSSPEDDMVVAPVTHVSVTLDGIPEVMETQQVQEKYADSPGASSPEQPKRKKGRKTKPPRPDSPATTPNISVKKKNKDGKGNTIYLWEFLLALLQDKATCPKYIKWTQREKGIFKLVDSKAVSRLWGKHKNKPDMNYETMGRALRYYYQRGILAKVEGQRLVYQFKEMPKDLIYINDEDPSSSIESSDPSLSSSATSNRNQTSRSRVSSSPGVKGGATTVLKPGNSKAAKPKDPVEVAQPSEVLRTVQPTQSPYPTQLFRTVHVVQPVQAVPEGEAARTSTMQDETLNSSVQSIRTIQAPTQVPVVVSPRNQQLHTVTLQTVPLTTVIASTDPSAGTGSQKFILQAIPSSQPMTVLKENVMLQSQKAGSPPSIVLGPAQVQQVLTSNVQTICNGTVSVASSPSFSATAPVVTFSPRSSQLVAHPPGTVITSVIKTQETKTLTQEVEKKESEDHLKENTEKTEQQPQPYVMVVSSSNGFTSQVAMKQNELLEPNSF
Method in brief: as §1

EHF = biological target: T5, EHF (Homo sapiens, UniProt Q9NZC4 1-300); conditions: protein: recombinant; tags: N-terminal GST; dsDNA, one strand shown
T5 sequence: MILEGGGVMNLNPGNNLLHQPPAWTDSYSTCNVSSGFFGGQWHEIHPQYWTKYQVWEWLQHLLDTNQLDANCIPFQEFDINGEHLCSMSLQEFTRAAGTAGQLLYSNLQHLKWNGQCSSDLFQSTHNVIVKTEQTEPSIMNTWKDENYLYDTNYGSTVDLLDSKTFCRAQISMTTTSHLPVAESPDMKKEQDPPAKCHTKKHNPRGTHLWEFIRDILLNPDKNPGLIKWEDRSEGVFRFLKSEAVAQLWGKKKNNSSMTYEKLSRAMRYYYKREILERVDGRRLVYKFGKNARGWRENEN
Method in brief: as §1

SPI1 = SPI1 (Homo sapiens, UniProt P17947 1-270); conditions: protein: recombinant; tags: N-terminal GST; dsDNA, one strand shown
Method in brief: as §1

SPIB = SPIB (Homo sapiens, UniProt Q01892 1-262); conditions: protein: recombinant; tags: N-terminal GST; dsDNA, one strand shown
Chain of SPIB (Q01892 whole entry): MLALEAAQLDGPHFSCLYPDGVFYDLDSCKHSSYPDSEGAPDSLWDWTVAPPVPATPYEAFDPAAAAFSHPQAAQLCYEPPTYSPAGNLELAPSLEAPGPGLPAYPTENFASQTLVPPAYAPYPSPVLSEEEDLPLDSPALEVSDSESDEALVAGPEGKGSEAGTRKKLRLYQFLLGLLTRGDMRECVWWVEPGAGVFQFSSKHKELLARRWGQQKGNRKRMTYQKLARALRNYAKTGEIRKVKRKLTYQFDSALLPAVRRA
Method in brief: as §1

ELK3 = biological target: T6, ELK3 (Homo sapiens, UniProt P41970 1-407); conditions: protein: recombinant; tags: N-terminal GST; dsDNA, one strand shown
T6 sequence: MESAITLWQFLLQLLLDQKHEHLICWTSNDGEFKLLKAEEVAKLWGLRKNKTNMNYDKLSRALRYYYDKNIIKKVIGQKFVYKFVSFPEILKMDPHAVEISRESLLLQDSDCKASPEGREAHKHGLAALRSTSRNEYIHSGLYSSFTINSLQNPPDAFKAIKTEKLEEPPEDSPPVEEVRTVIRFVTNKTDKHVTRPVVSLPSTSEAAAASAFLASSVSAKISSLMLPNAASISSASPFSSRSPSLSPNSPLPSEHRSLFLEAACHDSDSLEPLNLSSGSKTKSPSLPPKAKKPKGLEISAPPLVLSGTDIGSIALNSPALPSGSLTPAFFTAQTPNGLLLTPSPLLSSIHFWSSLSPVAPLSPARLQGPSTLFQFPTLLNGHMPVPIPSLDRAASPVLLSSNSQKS
Method in brief: as §1

FEV = biological target: T7, FEV (Homo sapiens, UniProt Q99581 1-238); conditions: protein: recombinant; tags: N-terminal GST; dsDNA, one strand shown
T7 sequence: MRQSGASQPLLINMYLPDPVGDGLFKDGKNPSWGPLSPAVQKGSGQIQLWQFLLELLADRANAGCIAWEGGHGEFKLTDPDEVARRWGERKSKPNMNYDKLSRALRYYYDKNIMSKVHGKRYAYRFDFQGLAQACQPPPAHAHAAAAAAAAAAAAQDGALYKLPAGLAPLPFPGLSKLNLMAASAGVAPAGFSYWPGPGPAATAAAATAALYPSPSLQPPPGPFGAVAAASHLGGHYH
Method in brief: as §1

ETV5 = ETV5 (Homo sapiens, UniProt P41161 1-510); conditions: protein: recombinant; tags: N-terminal GST; dsDNA, one strand shown
Chain of ETV5 (P41161 whole entry): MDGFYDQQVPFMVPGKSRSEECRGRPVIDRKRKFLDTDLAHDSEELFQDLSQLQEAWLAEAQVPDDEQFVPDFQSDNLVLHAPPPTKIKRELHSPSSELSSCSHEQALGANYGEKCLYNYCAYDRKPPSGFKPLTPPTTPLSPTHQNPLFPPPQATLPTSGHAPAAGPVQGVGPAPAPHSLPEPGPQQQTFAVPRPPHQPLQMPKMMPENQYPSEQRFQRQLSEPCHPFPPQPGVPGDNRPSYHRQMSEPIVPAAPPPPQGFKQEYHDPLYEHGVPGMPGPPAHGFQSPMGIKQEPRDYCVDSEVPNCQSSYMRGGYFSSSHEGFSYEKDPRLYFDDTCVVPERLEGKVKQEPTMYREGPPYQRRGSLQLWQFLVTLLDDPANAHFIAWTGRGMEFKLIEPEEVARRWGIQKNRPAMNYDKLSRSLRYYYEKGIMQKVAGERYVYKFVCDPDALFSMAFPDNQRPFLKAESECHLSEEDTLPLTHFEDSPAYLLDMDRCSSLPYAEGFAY
Method in brief: as §1

HSF1 = HSF1 (Homo sapiens, UniProt Q00613 1-529); conditions: protein: recombinant; tags: N-terminal GST; chain copies: 3; dsDNA, one strand shown
Chain of HSF1 (Q00613 whole entry): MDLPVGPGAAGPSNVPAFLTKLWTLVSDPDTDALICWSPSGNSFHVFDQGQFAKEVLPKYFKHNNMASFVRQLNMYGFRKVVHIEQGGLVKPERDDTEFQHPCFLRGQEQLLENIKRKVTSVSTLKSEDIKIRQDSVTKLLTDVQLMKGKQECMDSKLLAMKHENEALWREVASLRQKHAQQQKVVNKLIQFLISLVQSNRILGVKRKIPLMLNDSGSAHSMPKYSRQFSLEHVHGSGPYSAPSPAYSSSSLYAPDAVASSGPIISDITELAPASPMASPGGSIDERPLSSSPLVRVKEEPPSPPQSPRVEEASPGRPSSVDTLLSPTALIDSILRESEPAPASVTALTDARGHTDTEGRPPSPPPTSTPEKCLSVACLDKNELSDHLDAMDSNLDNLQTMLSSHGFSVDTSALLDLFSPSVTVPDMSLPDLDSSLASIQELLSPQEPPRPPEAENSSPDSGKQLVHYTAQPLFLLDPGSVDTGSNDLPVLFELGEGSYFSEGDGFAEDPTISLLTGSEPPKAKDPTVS
Method in brief: as §1

SPIC = biological target: T8, SPIC (Homo sapiens, UniProt Q8N5J4 1-248); conditions: protein: recombinant; tags: N-terminal GST; dsDNA, one strand shown
T8 sequence: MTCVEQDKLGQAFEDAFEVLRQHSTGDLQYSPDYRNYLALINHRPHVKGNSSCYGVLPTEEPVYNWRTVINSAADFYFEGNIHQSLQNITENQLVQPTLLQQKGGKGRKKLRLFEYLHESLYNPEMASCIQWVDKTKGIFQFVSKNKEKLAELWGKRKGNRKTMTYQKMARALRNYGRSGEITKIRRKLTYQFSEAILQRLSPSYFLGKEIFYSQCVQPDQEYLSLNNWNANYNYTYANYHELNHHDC
Method in brief: as §1

ELF4 = ELF4 (Homo sapiens, UniProt Q99607 1-663); conditions: protein: recombinant; tags: N-terminal GST; dsDNA, one strand shown
Chain of ELF4 (Q99607 whole entry): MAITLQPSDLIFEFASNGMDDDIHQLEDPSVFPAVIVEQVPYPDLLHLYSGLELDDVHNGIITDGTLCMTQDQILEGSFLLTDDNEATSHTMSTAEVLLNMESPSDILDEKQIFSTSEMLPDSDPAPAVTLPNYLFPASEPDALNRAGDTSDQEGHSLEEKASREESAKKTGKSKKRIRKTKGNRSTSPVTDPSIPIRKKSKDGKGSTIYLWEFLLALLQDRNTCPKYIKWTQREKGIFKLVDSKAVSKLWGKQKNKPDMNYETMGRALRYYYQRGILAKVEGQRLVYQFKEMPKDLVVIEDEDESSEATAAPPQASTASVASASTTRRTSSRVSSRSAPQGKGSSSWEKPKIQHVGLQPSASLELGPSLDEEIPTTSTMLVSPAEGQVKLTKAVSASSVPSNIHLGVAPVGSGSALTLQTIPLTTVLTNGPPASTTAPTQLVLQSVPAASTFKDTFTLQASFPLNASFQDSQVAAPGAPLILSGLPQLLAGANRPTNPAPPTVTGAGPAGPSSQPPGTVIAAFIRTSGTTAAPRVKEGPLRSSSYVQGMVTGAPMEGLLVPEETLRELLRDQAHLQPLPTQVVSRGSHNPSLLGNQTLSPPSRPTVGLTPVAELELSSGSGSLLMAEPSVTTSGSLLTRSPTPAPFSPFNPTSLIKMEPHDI
Method in brief: as §1

ELK4 = biological target: T9, ELK4 (Homo sapiens, UniProt P28324-2 1-405); conditions: protein: recombinant; tags: N-terminal GST; dsDNA, one strand shown
T9 sequence: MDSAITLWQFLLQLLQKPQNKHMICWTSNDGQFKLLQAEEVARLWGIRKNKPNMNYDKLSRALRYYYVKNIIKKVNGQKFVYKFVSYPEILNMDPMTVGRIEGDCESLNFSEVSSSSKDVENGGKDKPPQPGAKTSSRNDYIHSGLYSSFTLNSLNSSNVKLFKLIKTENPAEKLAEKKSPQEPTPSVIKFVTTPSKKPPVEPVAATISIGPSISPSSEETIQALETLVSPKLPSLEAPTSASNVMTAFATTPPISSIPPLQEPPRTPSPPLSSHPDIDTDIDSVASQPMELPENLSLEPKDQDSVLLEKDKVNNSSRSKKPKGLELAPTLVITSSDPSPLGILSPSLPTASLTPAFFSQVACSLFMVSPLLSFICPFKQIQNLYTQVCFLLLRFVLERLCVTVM
Method in brief: as §1

ETV2 = biological target: T10, ETV2 (Homo sapiens, UniProt O00321 1-342); conditions: protein: recombinant; tags: N-terminal GST; dsDNA, one strand shown
T10 sequence: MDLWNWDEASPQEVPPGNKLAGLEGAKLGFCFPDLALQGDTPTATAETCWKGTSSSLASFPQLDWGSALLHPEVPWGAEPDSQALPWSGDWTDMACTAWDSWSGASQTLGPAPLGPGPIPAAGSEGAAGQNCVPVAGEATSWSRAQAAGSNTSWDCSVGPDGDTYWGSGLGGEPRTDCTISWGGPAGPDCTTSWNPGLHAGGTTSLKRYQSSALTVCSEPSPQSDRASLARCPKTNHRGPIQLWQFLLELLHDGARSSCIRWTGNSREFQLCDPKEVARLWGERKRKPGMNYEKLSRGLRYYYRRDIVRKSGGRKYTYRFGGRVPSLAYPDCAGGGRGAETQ
Method in brief: as §1

ELF3 = biological target: T11, ELF3 (Homo sapiens, UniProt P78545 1-371); conditions: protein: recombinant; tags: N-terminal GST; dsDNA, one strand shown
T11 sequence: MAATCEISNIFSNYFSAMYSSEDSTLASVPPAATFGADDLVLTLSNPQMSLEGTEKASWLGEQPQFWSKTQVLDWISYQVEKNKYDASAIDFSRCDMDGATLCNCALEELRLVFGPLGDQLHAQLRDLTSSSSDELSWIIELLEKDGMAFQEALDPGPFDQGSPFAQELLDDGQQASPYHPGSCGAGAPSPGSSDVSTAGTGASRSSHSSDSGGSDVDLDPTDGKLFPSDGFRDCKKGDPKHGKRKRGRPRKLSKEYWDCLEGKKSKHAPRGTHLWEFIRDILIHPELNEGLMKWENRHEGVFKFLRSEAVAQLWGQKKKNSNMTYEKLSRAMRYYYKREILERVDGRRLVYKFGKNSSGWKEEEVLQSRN
Method in brief: as §1

CRX = CRX (Homo sapiens, UniProt O43186 1-299); conditions: protein: recombinant; tags: N-terminal GST; dsDNA, one strand shown
Chain of CRX (O43186 whole entry): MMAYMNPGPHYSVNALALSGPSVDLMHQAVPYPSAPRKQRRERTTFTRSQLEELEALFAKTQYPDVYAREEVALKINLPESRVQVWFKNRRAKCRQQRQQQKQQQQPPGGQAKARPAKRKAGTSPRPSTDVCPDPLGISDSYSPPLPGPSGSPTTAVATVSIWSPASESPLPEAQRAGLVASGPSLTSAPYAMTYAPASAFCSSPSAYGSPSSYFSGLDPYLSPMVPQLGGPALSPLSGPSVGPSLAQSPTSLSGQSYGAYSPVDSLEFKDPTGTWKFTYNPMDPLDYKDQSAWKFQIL
Method in brief: as §1

ETV1 = ETV1 (Homo sapiens, UniProt P50549 1-477); conditions: protein: recombinant; tags: N-terminal GST; dsDNA, one strand shown
Chain of ETV1 (P50549 whole entry): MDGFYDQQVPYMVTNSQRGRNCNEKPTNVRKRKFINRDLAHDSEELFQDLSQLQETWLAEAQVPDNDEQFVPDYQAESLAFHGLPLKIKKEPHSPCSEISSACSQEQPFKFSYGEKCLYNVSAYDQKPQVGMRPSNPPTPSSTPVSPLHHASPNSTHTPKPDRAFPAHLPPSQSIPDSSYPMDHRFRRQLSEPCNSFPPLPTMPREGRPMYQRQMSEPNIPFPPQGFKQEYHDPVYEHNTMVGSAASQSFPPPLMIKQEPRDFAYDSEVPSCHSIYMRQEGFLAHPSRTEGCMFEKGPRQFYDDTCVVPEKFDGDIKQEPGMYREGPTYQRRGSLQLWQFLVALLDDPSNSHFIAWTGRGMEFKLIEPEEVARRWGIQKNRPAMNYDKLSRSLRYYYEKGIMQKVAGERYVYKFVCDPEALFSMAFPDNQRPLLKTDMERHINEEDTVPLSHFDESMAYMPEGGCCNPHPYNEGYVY
Method in brief: as §1

TCACTG was tested, and the binding signal (FLI1) was 1.21 fold enrichment (6-mer frequency, TF over GST control), the binding signal (ELK1) was 1.16 fold enrichment (6-mer frequency, TF over GST control) and the binding signal (GABPA) was 1.22 fold enrichment (6-mer frequency, TF over GST control). For the same sequence, the binding signal (ERG) was 1.27 fold enrichment (6-mer frequency, TF over GST control), the binding signal (ELF1) was 1.26 fold enrichment (6-mer frequency, TF over GST control) and the binding signal (EHF) was 1.18 fold enrichment (6-mer frequency, TF over GST control). For the same sequence, the binding signal (SPI1) was 1.15 fold enrichment (6-mer frequency, TF over GST control), the binding signal (SPIB) was 1.3 fold enrichment (6-mer frequency, TF over GST control) and the binding signal (ELK3) was 1.2 fold enrichment (6-mer frequency, TF over GST control). For the same sequence, the binding signal (FEV) was 1.22 fold enrichment (6-mer frequency, TF over GST control), the binding signal (ETV5) was 1.15 fold enrichment (6-mer frequency, TF over GST control) and the binding signal (HSF1) was 1.15 fold enrichment (6-mer frequency, TF over GST control). The binding signal (SPIC) was 1.24 fold enrichment (6-mer frequency, TF over GST control), the binding signal (ELF4) was 1.17 fold enrichment (6-mer frequency, TF over GST control) and the binding signal (ELK4) was 1.14 fold enrichment (6-mer frequency, TF over GST control). The binding signal (ETV2) was 1.15 fold enrichment (6-mer frequency, TF over GST control), the binding signal (ELF3) was 1.48 fold enrichment (6-mer frequency, TF over GST control) and the binding signal (CRX) was 1.09 fold enrichment (6-mer frequency, TF over GST control). For the same sequence, the binding signal (ETV1) was 1.21 fold enrichment (6-mer frequency, TF over GST control).
